nsP2pro primary – Primary qHTS for inhibitors of NSP2Pro chikungunya virus (CHIKV) | AID 1964107, 2024 | FRET peptide cleavage, nsP2pro, fluorescence 1 h | Potency, µM (highest dose often 24.9 µM), without a hit: at the top dose activity change, negative = inhibition, actives largely listed as inhibitors | Polyprotein P1234 (Chikungunya virus (strain S27-African prototype)), Q8JUX6 | 31,000 compounds, 1.1% hits; also: nearly all actives have a fitted effect of over 60% in size
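FRET cleavage of 2.5 uM peptide 2 by 150 nM CHIKV protease domain at pH 8.0 (Tris, Tween 20). Compounds at 7 concentrations (up to 25 uM) preincubated 15 min. Fluorescence read after 1 h at room temperature.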
CHIKV nsP2 cell – Secondary cell base assay for inhibitors of NSP2Pro Chikungunya virus (CHIKV). AID 1964100, 2024. 450 compounds, 10% hits. cell-based CHIKV nsP2 protease reporter assay. Potency, µM (doses to about 51.1 µM), without a hit: at the highest dose activity change, negative = inhibition, actives largely listed as inhibitors. shares compounds with nsP2pro primary; also: nearly all actives have a fitted effect of over 70% in size
CHIKV NSP2 FL – Selectivity profile for inhibitors of NSP2Pro chikungunya virus (CHIKV): Full length NSP2 enzyme counterscreen (CHIKV-NSP2); shares compounds with nsP2pro primary; Full-length CHIKV NSP2 protease enzymatic counterscreen; Potency, µM (doses to about 50.7 µM), without a hit: top-dose activity change, negative = inhibition, most hits filed as inhibitors; 410 compounds, 39% hits; also: nearly all actives have a fitted effect of over 65% in size
Furin counter – Selectivity profile for inhibitors of NSP2Pro chikungunya virus (CHIKV): Human furin counterscreen; Potency, µM (highest dose often 50.6 µM), without a hit: at the highest dose activity change, negative = inhibition, actives largely listed as inhibitors; AID 1964102, 2024; Recombinant human furin enzymatic counterscreen, fluorogenic substrate; shares compounds with nsP2pro primary; 410 compounds, 6% hits
nsP2 NS23 pep – Selectivity profile for inhibitors of NSP2Pro chikungunya virus (CHIKV): Endogenous NS2/3 peptide Counterscreen; shares compounds with nsP2pro primary; Purified CHIKV nsP2 protease, endogenous NS2/3 peptide cleavage; Potency, µM (doses to about 51 µM), inactives show top-dose activity change, negative = inhibition, most hits filed as inhibitors; 410 compounds, 34% hits; AID 1964103, 2024; also: nearly all actives have a fitted effect of over 55% in size
Papain counter – Selectivity profile for inhibitors of NSP2Pro chikungunya virus (CHIKV): Papain Counterscreen | shares compounds with nsP2pro primary | purified papain protease activity, enzymatic inhibition | Potency, µM (titrated, usually from 51 µM), for the others: at the top dose activity change, negative = inhibition, actives largely listed as inhibitors | 410 compounds, 5% hits
Target sequence (P00784 whole entry, looked up): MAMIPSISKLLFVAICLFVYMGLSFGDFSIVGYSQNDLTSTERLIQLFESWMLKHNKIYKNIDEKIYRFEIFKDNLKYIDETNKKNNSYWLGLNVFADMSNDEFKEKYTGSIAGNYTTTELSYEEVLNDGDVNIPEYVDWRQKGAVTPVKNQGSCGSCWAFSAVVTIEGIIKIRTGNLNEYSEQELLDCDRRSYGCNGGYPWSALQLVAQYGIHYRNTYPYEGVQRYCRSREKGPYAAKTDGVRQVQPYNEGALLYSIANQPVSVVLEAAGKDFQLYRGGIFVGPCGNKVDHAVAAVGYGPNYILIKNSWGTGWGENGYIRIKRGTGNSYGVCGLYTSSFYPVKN
nsP2pro confirm – Confirmatory qHTS for inhibitors of NSP2Pro chikungunya virus (CHIKV); shares compounds with nsP2pro primary; CHIKV nsP2 protease enzymatic activity, qHTS; Potency, µM (titrated, usually from 25.5 µM), without a hit: at the highest dose activity change, negative = inhibition, hits mostly inhibitors; 410 compounds, 43% hits; also: nearly all actives have a fitted effect of over 75% in size
HCV NS3 counter – Selectivity profile for inhibitors of NSP2Pro chikungunya virus (CHIKV): NS34A-HCV Counterscreen; AID 1964106, 2024; HCV NS3/4A protease biochemical counterscreen; shares compounds with nsP2pro primary; Potency, µM (doses to about 50.9 µM), hits mostly inhibitors; 410 compounds, 20% hits; also: nearly all actives have a fitted effect of over 55% in size
Starred values were filed as active, the others as inactive; i = inactive; ? = inconclusive; [ ] = dose if it differs, or a comment. Shown is part of a subset that was picked to be rich in hits. Calls follow the shape of the full dose curve. % is scaled to controls: 0 for no effect and ±100 for the full control effect; potency is read from the fitted curve at half-maximal effect.

SMILES | nsP2pro primary | others
O=C(NCc1ccccc1)c1cnc2n1CCN(Cc1ccccc1)CC2 | i
Oc1ccc(CNc2ccccc2C(F)(F)F)c2cccnc12 | i
Cc1cc(C)nc(NC(=S)N2CCN(c3cncnc3)CC2)c1 | 3%
O=C(Nc1cccc(C(F)(F)F)c1)c1cc2nc(-c3ccco3)cc(C(F)(F)Cl)n2n1 | -2%
COc1ccc2cc1Nc1ccc(cc1)C[C@H](NCc1ccc(C)o1)C(=O)N(C)[C@H](C(=O)NCCC(C)C)C2 | -23%
O=C(Nc1ccc(Br)cc1)c1ccc(Br)c(S(=O)(=O)N2CCCCC2)c1 | -4%
C=C1C(=O)O[C@H]2C3=C(C)CCC[C@]3(C)C(=O)C[C@@H]12 | ? | CHIKV nsP2 cell=?;CHIKV NSP2 FL=?;Furin counter=2%;nsP2 NS23 pep=?;Papain counter=?;nsP2pro confirm=?;HCV NS3 counter=i
Cc1c(Cl)cccc1NC(=O)c1cc2sccc2n1Cc1ccc(F)cc1 | 7.9µM* | CHIKV nsP2 cell=?;CHIKV NSP2 FL=5.8µM*;Furin counter=-18%;nsP2 NS23 pep=16µM*;Papain counter=-8%;nsP2pro confirm=8µM*;HCV NS3 counter=8.2µM*
C[C@@H]1CN(c2nc(-c3ccccc3)no2)CC[C@@]1(O)C1CCC1 | i
CC1=CC(=O)c2ccccc2C1=O | ? | CHIKV nsP2 cell=-11%;CHIKV NSP2 FL=-14%;Furin counter=3%;nsP2 NS23 pep=?;Papain counter=-20%;nsP2pro confirm=4%;HCV NS3 counter=i
CN(C)CC(=O)N1CCC[C@@H](n2nc(-c3ccc(Oc4ccccc4)cc3)c3c(N)ncnc32)C1 | 131%
CCNC(=O)c1ccc(-c2ccc3ncnc(NCC(C)(C)C)c3c2)o1 | -3%
Cc1ccc(CN2CC(Cn3c(C)cnc3-c3ccncc3)C2)o1 | i
O=C(Nc1cccnc1)c1ccco1 | 2%
COc1ccc(-c2ccc3nc(-c4ccc(C)c(F)c4)oc3c2)c(OC)c1OC | 0%
C=C1C(=O)O[C@H]2C1[C@H](OC(=O)/C(=C/CO)COC(=O)/C(C)=C/CO)CC(=C)[C@@H]1CC(=O)[C@@H](C)[C@@H]12 (some centres undefined) | 1.2µM* | CHIKV nsP2 cell=?;CHIKV NSP2 FL=1.8µM*;Furin counter=-5%[17.3 µM];nsP2 NS23 pep=3.6µM*;Papain counter=-7%[17.2 µM];nsP2pro confirm=0.87µM*;HCV NS3 counter=?
O=C(Nc1ccc2c(c1)N(C1CCCC1)C(=O)c1ccccc1S2)c1ccccc1F | -16%
O=C1Nc2ccccc2C12CN(Cc1ccc(C(F)(F)F)cc1)C2 | -6%
CC1=C(C(=O)O)N2C(=O)[C@@H](NC(=O)[C@H](N)c3ccc(O)cc3)[C@H]2SC1 | -23%
Cn1c(CN2CCCCC2)nc2cc(NC(=O)c3ccc(Cl)cc3)ccc21 | 32%
CCN(Cc1sccc1C)c1ncnc2ccc(-c3ccc4c(c3)OCO4)cc12 | i
O=C(NCc1ccc(F)cc1)[C@@H]1C[C@@H](c2cccc(C(F)(F)F)c2)N(CC2CCOCC2)C1 | i
COC(=O)N(C)Cc1cccc(N2CCN(C(c3ccccc3)c3ccccc3)CC2)c1 | -8%
C=C1C(=O)O[C@@H]2C3C(=C(C)[C@@H](O)[C@@H](OC(=O)/C(=C/C)COC(C)=O)[C@@H]12)C(=O)[C@H]1O[C@@]31C (some centres undefined) | 2.2µM* | CHIKV nsP2 cell=?;CHIKV NSP2 FL=7.1µM*;Furin counter=-2%[17.3 µM];nsP2 NS23 pep=3.2µM*;Papain counter=-6%[17.2 µM];nsP2pro confirm=2.2µM*;HCV NS3 counter=i
COc1ccccc1-c1nc2ccccc2s1 | i
SMILES | nsP2pro primary | others
C[C@H]1CN(C(=O)CC#N)[C@]12CCN(c1ncnc3[nH]ccc13)C2 | -5%
CCN(CC)C(=O)C(c1ccccc1)N1CCN(c2ccc(NC(=O)c3ccccc3-c3cccnc3)cc2F)CC1 (centres undefined) | 1%
CC(C)=CCCC1(C)C=Cc2c(O)c3c(c(CC=C(C)C)c2O1)OC12C(=CC4CC1C(C)(C)OC2(C/C=C(/C)C(=O)O)C4=O)C3=O (centres undefined) | ? | CHIKV nsP2 cell=?;CHIKV NSP2 FL=-6%;Furin counter=-13%;nsP2 NS23 pep=?;Papain counter=-19%;nsP2pro confirm=?;HCV NS3 counter=i
CCOC(=O)c1ccc(NC(=O)CN2CCCCC2)cc1 | 9%
Nc1ncnc2c1ncn2[C@H]1CCCO1 | -5%
NS(=O)(=O)c1ccc(-n2nc(C(F)(F)F)cc2-c2ccc(F)cc2)cc1 | 5%
CC(C)CN1C(=O)CCc2cc(NC(=O)C3CCC3)ccc21 | -11%
C[C@@H]1O[C@@H](O[C@H]2[C@@H]3C=CO[C@@H](O[C@@H]4O[C@H](CO)[C@@H](O)[C@H](O)[C@H]4O)[C@@H]3[C@@]3(CO)O[C@@H]23)[C@H](O)[C@H](OC(=O)/C=C/c2ccc(O)c(O)c2)[C@H]1O | ? | CHIKV nsP2 cell=6%[17.6 µM];CHIKV NSP2 FL=-6%[17.3 µM];Furin counter=-7%[17.3 µM];nsP2 NS23 pep=-17%[17.2 µM];Papain counter=-11%[17.2 µM];nsP2pro confirm=-14%[8.62 µM];HCV NS3 counter=i
CC(=O)Nc1ccc(CC(=O)O)cc1 | 2%
O=C(NCCc1ccc(Cl)cc1)c1cc(-c2cccs2)c2cccn2n1 | -14%
COc1ccc(C2Nc3ccccc3C(=O)N2Cc2cccnc2)cc1COc1c(C)cc(NC(C)=O)cc1C (centres undefined) | i
CCN(CC)Cc1ccc(C(=O)N(CCc2ccccc2OC)[C@@H]2CCNC2)cc1 | ? | CHIKV nsP2 cell=12%[17.6 µM];CHIKV NSP2 FL=6.3µM*;Furin counter=-9%;nsP2 NS23 pep=-40%[17.2 µM];Papain counter=-20%[17.2 µM];nsP2pro confirm=?;HCV NS3 counter=?
CC1(C)[C@@H](O)CC[C@]2(C)[C@H]3CC=C4[C@@H]5C[C@](C)(C(=O)O)CC[C@]5(C)CC[C@@]4(C)[C@]3(C)CC[C@@H]12 | 22%
CN1C(=O)N(C[C@H](C(=O)NO)[C@@H](CC2CCCC2)C(=O)N2CCCCC2)C(=O)C1(C)C | -4%
C[C@H](N)[C@H](O)c1ccc(O)c(O)c1 | ? | CHIKV nsP2 cell=-65%;CHIKV NSP2 FL=?;Furin counter=-10%[17.3 µM];nsP2 NS23 pep=9µM*;Papain counter=-9%[17.2 µM];nsP2pro confirm=?;HCV NS3 counter=0.052µM*

Screening data deposited in PubChem by National Center for Advancing Translational Sciences (NCATS).
